# Source: publication PMC7862700, “An all-to-all approach to the identification of sequence-specific readers for epigenetic DNA modifications on cytosine”
# Key:
# Experiment in all cases: DAPPL (digital affinity profiling via proximity ligation, sequencing); 10 mM Tris-HCl pH 7.5, 50 mM NaCl, 1 mM DTT, 4% glycerol, room temperature, 30 min; GST-TFs on glutathione beads, 16-mer random dsDNA library, 0.1% formaldehyde crosslink after washing; high values mean tight binding
# FLI1 = biological target: T1, FLI1 (Homo sapiens, UniProt Q01543 1-452); details: protein: recombinant; tags: N-terminal GST; dsDNA, one strand shown
# T1 sequence: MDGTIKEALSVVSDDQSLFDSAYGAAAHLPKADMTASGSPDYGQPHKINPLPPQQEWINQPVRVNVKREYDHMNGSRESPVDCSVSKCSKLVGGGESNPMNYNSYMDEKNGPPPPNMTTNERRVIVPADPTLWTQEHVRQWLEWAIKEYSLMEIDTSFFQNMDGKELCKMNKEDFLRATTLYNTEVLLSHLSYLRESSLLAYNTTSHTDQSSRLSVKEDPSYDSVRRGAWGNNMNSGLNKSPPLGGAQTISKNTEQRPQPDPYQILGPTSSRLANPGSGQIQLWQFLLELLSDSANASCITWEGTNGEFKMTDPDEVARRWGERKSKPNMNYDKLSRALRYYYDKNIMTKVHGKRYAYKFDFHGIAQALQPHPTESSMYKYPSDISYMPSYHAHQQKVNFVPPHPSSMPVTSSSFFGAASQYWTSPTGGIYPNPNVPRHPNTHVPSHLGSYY
# Outline: (§1)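 Yeast served to express human transcription factors as GST fusions, which were then captured on glutathione beads and labelled with DNA barcodes. Pooled with a tag-only sample, they were incubated with 200 nmole of a 16-mer random double-stranded DNA library for 30 min at room temperature in Tris/NaCl/DTT/glycerol buffer, washed, crosslinked with 0.1% formaldehyde, ligated by proximity, amplified by PCR and sequenced. Dividing each hexamer's read frequency for a factor by its frequency for the tag-only sample gives the binding signal.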
# ELK1 = biological target: T2, ELK1 (Homo sapiens, UniProt P19419 1-428); details: protein: recombinant; tags: N-terminal GST; dsDNA, one strand shown
# T2 sequence: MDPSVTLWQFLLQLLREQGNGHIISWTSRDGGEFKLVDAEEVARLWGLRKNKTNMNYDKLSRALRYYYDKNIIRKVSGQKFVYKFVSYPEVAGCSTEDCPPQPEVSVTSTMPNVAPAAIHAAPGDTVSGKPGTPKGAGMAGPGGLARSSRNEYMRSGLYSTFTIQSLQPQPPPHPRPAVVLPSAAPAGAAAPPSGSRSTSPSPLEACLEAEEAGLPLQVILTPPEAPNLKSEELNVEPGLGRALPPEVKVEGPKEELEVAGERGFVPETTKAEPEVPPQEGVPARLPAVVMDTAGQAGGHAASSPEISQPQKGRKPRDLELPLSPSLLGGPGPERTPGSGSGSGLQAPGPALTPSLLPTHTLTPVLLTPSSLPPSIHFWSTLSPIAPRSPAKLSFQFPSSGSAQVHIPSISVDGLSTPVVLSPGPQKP
# Outline: as §1
# GABPA = biological target: T3, GABPA (Homo sapiens, UniProt Q06546 1-454); details: protein: recombinant; tags: N-terminal GST; dsDNA, one strand shown
# T3 sequence: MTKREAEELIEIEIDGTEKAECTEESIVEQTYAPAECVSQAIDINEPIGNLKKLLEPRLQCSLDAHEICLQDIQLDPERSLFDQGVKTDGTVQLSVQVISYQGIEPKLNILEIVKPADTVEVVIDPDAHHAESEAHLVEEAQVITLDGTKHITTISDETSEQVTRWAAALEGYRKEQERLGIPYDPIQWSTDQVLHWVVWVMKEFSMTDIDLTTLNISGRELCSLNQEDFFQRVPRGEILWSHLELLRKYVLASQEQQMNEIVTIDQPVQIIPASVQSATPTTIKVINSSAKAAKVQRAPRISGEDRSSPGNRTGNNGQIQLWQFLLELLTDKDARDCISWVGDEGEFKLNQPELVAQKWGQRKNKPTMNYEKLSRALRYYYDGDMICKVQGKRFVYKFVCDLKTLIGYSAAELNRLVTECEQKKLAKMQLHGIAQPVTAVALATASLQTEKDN
# Outline: as §1
# ERG = biological target: T4, ERG (Homo sapiens, UniProt P11308 1-479); details: protein: recombinant; tags: N-terminal GST; dsDNA, one strand shown
# T4 sequence: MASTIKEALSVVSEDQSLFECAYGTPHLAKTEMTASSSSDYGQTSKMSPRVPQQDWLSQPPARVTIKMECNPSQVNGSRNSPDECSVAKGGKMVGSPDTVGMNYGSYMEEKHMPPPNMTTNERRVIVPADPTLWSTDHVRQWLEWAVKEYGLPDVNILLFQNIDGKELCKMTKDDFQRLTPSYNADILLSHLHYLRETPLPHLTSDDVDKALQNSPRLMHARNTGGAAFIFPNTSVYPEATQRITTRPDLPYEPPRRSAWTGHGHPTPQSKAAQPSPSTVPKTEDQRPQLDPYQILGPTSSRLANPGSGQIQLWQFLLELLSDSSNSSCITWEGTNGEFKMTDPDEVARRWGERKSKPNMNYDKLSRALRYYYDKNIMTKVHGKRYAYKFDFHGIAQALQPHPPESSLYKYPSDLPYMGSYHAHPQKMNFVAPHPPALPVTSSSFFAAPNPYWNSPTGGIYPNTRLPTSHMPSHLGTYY
# Outline: as §1
# ELF1 = ELF1 (Homo sapiens, UniProt P32519 1-619); details: protein: recombinant; tags: N-terminal GST; dsDNA, one strand shown
# Chain of ELF1 (P32519 whole entry): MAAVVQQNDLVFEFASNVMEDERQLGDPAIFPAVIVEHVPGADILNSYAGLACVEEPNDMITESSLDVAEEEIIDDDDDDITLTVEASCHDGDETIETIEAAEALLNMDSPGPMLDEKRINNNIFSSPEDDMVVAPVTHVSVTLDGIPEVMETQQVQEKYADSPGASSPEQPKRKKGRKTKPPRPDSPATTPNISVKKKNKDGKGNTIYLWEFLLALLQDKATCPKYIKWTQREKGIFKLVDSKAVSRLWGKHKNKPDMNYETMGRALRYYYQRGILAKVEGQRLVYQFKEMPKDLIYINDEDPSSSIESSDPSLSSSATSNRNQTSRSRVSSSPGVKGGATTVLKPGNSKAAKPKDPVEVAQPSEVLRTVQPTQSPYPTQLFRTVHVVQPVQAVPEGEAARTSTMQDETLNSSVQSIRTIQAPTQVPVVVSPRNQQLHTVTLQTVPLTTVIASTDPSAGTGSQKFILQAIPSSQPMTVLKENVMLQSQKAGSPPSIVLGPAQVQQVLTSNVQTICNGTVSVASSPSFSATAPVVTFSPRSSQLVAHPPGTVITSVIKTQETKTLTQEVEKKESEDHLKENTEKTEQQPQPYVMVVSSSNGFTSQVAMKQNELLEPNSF
# Outline: as §1
# EHF = biological target: T5, EHF (Homo sapiens, UniProt Q9NZC4 1-300); details: protein: recombinant; tags: N-terminal GST; dsDNA, one strand shown
# T5 sequence: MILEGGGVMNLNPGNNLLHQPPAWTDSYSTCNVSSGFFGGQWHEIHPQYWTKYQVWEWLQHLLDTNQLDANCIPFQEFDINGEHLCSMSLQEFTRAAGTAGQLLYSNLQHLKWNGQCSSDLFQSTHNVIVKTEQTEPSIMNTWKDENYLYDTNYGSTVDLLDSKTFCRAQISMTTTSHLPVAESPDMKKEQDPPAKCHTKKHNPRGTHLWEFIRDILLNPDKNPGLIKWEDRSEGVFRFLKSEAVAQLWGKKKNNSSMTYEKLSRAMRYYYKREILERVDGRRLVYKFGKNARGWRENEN
# Outline: as §1
# SPI1 = SPI1 (Homo sapiens, UniProt P17947 1-270); details: protein: recombinant; tags: N-terminal GST; dsDNA, one strand shown
# Outline: as §1
# SPIB = SPIB (Homo sapiens, UniProt Q01892 1-262); details: protein: recombinant; tags: N-terminal GST; dsDNA, one strand shown
# Chain of SPIB (Q01892 whole entry): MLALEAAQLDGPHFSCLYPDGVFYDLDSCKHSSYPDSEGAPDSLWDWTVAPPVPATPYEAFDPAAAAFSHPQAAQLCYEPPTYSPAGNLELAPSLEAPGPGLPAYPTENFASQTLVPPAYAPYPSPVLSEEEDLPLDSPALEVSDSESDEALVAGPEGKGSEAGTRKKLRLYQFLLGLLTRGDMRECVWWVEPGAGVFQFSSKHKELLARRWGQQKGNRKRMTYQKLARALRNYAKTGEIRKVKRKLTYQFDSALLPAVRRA
# Outline: as §1
# ELK3 = biological target: T6, ELK3 (Homo sapiens, UniProt P41970 1-407); details: protein: recombinant; tags: N-terminal GST; dsDNA, one strand shown
# T6 sequence: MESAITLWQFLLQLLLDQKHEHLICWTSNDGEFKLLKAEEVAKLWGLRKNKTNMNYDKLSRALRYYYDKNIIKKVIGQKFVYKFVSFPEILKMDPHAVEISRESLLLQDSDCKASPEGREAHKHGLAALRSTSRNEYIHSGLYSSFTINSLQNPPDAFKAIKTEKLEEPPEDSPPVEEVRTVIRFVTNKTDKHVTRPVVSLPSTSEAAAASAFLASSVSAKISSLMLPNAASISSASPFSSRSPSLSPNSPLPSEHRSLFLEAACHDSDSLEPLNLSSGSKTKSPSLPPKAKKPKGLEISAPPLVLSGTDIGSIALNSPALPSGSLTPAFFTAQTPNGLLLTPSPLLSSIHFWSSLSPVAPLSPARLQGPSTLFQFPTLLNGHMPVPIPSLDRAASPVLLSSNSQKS
# Outline: as §1
# FEV = biological target: T7, FEV (Homo sapiens, UniProt Q99581 1-238); details: protein: recombinant; tags: N-terminal GST; dsDNA, one strand shown
# T7 sequence: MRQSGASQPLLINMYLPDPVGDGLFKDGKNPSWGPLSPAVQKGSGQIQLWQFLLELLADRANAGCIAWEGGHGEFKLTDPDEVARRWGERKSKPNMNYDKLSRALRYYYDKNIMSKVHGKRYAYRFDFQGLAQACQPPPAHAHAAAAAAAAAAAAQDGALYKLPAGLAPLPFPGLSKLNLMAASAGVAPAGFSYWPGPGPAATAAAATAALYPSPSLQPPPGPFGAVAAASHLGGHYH
# Outline: as §1
# ETV5 = ETV5 (Homo sapiens, UniProt P41161 1-510); details: protein: recombinant; tags: N-terminal GST; dsDNA, one strand shown
# Chain of ETV5 (P41161 whole entry): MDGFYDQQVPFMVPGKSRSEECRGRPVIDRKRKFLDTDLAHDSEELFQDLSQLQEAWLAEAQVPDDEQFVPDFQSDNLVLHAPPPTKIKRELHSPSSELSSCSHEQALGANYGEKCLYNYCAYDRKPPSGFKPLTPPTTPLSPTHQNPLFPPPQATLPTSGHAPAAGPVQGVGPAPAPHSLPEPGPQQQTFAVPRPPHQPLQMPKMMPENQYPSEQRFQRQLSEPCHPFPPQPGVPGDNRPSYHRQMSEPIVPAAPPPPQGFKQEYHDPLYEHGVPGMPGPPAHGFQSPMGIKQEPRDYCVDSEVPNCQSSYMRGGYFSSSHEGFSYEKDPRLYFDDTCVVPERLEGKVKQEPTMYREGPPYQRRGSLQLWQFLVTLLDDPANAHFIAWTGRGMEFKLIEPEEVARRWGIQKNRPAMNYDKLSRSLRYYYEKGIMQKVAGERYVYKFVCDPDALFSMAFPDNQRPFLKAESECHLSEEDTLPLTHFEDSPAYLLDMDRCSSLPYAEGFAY
# Outline: as §1
# HSF1 = HSF1 (Homo sapiens, UniProt Q00613 1-529); details: protein: recombinant; tags: N-terminal GST; chain copies: 3; dsDNA, one strand shown
# Chain of HSF1 (Q00613 whole entry): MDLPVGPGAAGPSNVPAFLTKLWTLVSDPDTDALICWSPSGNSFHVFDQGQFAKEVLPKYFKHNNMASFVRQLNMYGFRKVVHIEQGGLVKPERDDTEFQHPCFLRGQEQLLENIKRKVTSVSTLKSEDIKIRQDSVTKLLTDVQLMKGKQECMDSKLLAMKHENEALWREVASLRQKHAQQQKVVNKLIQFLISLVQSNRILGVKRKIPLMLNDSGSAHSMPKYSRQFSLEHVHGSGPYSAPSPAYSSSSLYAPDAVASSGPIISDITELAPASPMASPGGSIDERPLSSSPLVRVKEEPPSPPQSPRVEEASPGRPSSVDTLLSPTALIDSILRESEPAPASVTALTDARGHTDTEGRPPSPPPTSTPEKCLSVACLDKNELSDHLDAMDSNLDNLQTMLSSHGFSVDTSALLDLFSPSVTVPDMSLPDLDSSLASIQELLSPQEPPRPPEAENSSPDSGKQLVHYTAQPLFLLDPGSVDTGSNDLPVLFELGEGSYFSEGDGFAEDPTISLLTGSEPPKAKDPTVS
# Outline: as §1
# SPIC = biological target: T8, SPIC (Homo sapiens, UniProt Q8N5J4 1-248); details: protein: recombinant; tags: N-terminal GST; dsDNA, one strand shown
# T8 sequence: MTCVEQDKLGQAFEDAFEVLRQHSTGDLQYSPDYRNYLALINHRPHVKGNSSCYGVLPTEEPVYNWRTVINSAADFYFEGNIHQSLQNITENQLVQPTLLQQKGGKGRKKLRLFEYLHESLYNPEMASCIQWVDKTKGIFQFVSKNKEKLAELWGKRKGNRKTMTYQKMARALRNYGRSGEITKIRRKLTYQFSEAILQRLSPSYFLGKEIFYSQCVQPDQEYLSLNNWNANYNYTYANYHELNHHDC
# Outline: as §1
# ELF4 = ELF4 (Homo sapiens, UniProt Q99607 1-663); details: protein: recombinant; tags: N-terminal GST; dsDNA, one strand shown
# Chain of ELF4 (Q99607 whole entry): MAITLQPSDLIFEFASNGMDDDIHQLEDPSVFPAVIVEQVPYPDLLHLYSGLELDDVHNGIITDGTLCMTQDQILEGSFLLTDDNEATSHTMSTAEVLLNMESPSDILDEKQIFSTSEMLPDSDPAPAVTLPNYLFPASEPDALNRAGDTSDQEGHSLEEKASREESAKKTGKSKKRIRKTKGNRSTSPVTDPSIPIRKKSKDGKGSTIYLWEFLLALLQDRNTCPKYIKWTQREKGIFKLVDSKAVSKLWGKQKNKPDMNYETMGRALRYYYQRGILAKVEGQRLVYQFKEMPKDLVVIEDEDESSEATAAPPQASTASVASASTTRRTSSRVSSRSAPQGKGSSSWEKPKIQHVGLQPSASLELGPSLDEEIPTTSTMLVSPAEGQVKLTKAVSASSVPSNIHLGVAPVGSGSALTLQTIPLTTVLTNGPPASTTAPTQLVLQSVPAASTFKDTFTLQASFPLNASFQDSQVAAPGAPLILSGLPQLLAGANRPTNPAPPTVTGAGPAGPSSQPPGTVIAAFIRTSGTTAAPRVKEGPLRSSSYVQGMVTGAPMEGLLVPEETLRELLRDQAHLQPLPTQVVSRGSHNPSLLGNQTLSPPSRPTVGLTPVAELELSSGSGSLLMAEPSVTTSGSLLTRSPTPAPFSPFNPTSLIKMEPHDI
# Outline: as §1
# ELK4 = biological target: T9, ELK4 (Homo sapiens, UniProt P28324-2 1-405); details: protein: recombinant; tags: N-terminal GST; dsDNA, one strand shown
# T9 sequence: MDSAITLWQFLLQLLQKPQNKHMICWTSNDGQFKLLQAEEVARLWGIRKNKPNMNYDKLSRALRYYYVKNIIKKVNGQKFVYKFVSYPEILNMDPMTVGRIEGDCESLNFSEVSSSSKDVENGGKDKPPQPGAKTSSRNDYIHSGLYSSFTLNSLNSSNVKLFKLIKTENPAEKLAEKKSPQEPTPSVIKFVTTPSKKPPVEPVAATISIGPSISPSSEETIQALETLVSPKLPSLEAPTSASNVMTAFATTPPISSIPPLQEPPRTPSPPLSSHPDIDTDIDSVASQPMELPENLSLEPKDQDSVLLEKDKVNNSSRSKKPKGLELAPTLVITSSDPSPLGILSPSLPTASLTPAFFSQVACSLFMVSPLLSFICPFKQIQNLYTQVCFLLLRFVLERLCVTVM
# Outline: as §1
# ETV2 = biological target: T10, ETV2 (Homo sapiens, UniProt O00321 1-342); details: protein: recombinant; tags: N-terminal GST; dsDNA, one strand shown
# T10 sequence: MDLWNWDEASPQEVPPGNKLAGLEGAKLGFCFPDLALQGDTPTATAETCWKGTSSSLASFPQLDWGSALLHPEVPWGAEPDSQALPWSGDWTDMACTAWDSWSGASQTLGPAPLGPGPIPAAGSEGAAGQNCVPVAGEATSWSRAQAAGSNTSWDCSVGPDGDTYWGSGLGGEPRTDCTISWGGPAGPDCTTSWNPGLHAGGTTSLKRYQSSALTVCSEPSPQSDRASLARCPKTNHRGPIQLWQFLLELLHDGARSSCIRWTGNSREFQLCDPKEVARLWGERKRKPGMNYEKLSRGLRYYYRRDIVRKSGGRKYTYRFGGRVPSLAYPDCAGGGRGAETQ
# Outline: as §1
# ELF3 = biological target: T11, ELF3 (Homo sapiens, UniProt P78545 1-371); details: protein: recombinant; tags: N-terminal GST; dsDNA, one strand shown
# T11 sequence: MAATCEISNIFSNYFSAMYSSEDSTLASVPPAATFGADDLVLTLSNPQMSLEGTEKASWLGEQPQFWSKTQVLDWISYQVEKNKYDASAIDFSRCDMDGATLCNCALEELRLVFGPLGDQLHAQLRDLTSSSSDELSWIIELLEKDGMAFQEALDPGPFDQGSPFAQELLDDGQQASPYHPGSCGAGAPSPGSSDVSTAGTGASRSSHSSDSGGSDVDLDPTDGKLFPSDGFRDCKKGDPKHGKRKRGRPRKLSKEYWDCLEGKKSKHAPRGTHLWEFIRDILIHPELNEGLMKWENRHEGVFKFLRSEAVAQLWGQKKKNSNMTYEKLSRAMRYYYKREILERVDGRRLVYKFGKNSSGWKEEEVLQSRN
# Outline: as §1
# CRX = CRX (Homo sapiens, UniProt O43186 1-299); details: protein: recombinant; tags: N-terminal GST; dsDNA, one strand shown
# Chain of CRX (O43186 whole entry): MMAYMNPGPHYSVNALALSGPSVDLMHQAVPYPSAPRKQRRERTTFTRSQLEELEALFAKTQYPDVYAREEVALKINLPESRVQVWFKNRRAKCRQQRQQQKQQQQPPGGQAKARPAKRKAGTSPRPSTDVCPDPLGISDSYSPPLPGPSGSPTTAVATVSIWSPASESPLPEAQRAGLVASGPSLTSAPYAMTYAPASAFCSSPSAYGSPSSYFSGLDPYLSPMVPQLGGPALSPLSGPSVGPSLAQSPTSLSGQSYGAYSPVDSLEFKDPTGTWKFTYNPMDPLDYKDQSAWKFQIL
# Outline: as §1
# ETV1 = ETV1 (Homo sapiens, UniProt P50549 1-477); details: protein: recombinant; tags: N-terminal GST; dsDNA, one strand shown
# Chain of ETV1 (P50549 whole entry): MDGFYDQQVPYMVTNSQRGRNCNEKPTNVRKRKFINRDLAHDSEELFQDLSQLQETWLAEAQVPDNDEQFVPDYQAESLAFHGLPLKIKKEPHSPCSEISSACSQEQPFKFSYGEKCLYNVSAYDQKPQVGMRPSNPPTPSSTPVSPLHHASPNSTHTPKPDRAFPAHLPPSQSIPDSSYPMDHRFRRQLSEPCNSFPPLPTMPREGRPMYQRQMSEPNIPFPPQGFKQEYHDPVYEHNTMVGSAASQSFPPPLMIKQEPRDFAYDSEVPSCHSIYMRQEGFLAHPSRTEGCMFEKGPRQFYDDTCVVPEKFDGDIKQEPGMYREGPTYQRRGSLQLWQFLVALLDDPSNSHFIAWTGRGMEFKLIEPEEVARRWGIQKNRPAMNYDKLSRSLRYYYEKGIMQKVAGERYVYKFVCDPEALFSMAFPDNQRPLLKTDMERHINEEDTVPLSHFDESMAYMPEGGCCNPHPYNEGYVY
# Outline: as §1
sequence,measurement,setting,value
TAACAC,binding signal,FLI1,"1.26 fold enrichment (6-mer frequency, TF over GST control)"
same,binding signal,ELK1,"1.2 fold enrichment (6-mer frequency, TF over GST control)"
same,binding signal,GABPA,"1.24 fold enrichment (6-mer frequency, TF over GST control)"
same,binding signal,ERG,"1.19 fold enrichment (6-mer frequency, TF over GST control)"
same,binding signal,ELF1,"1.23 fold enrichment (6-mer frequency, TF over GST control)"
same,binding signal,EHF,"1.21 fold enrichment (6-mer frequency, TF over GST control)"
same,binding signal,SPI1,"1.18 fold enrichment (6-mer frequency, TF over GST control)"
same,binding signal,SPIB,"1.25 fold enrichment (6-mer frequency, TF over GST control)"
same,binding signal,ELK3,"1.15 fold enrichment (6-mer frequency, TF over GST control)"
same,binding signal,FEV,"1.24 fold enrichment (6-mer frequency, TF over GST control)"
same,binding signal,ETV5,"1.23 fold enrichment (6-mer frequency, TF over GST control)"
same,binding signal,HSF1,"1.2 fold enrichment (6-mer frequency, TF over GST control)"
same,binding signal,SPIC,"1.39 fold enrichment (6-mer frequency, TF over GST control)"
same,binding signal,ELF4,"1.26 fold enrichment (6-mer frequency, TF over GST control)"
same,binding signal,ELK4,"1.32 fold enrichment (6-mer frequency, TF over GST control)"
same,binding signal,ETV2,"1.15 fold enrichment (6-mer frequency, TF over GST control)"
same,binding signal,ELF3,"1.16 fold enrichment (6-mer frequency, TF over GST control)"
same,binding signal,CRX,"1.56 fold enrichment (6-mer frequency, TF over GST control)"
same,binding signal,ETV1,"1.19 fold enrichment (6-mer frequency, TF over GST control)"
